Data: PubChem BioAssay (Tox21)
Inconclusive results are not listed. A call without a number means that no potency is given here. The source made the active and inactive calls. The call rests on the fitted dose curve; in most records, active means well fitted cell-killing curve with a large enough effect in the repeat runs; inconclusive means weak or mixed curves, or effect the other way; inactive means flat fitted curve, though single readings scatter.

Test: Nuclear factor erythroid 2-related factor 2/antioxidant responsive element (Nrf2/ARE) small molecule agonists: qHTS cell viability counter screen in human keratinocytes (AID 1919968); further: nearly all actives have a fitted effect of over 55% in size
Settings: KeratinoSens HaCaT ARE cells viability, CellTiter-Fluor, 24 h; series mostly up to 92.4 µM
How it was run: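 In human HaCaT keratinocytes stably expressing an ARE-driven luciferase, compound exposure lasted 23 h at 37 C under 5% CO2. Viable cells are quantified with a protease-based fluorogenic reagent (CellTiter-Fluor) read 1 h after addition.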

With `CCOC=C(C(=O)OCC)C(=O)OCC` as the compound, how does the Potency read?
The Potency was “inactive”.

Which Potency does the source give for `CCC(=O)OCc1ccccc1` here?
The Potency was “inactive”.

Which Potency does the source give for `O=C1CC[C@H](C(=O)N2CCCCC2)N1` here?
Its Potency is “inactive”.

Which Potency does the source give for `C=C1CC/C=C(\C)CC[C@@H]2[C@@H]1CC2(C)C` here?
The Potency was “inactive”.

For `COc1cc(S(N)(=O)=O)cc(C(=O)O)c1OC`, which Potency is on record?
Its Potency is “inactive”.

With `C1COCCO1` as the compound, how does the Potency read?
The Potency was “inactive”.

With `CC/C=C/CCO` as the compound, how does the Potency read?
Its Potency is “inactive”.

For `CC(=O)N1CCN(c2ccc(O)cc2)CC1`, which Potency is on record?
The Potency was “inactive”.

With `Cc1ncc(CO)c(CN)c1O` as the compound, how does the Potency read?
Its Potency is “inactive”.

With `CC(C)(C)c1ccc(CCC=O)cc1` as the compound, how does the Potency read?
The Potency was “inactive”.

For `CC1=C(O)C(=O)C(C)O1` (centres undefined), which Potency is on record?
Its Potency is “inactive”.

With `CCOC(=O)[C@H](CCc1ccccc1)N[C@@H](C)C(=O)N1C(=O)N(C)C[C@H]1C(=O)O` as the compound, how does the Potency read?
The Potency was “inactive”.

For `CCCCCCCCCCCCCCCCCC(=O)OCC(CC)CCCC` (centres undefined), which Potency is on record?
The Potency was “inactive”.

Which Potency does the source give for `NC(=O)Cc1cccc2ccccc12` here?
Its Potency is “inactive”.

Which Potency does the source give for `Cc1cnccn1` here?
The Potency was “inactive”.

Which Potency does the source give for `O=Cc1ccc(Cl)cc1` here?
Its Potency is “inactive”.

Which Potency does the source give for `CCCCCCCCCCC` here?
Its Potency is “inactive”.

For `CCCCOC(=O)CCS`, which Potency is on record?
Its Potency is “inactive”.

Which Potency does the source give for `COc1cc(C(=S)N2CCOCC2)cc(OC)c1OC` here?
The Potency was “inactive”.

For `CCCC(=O)Nc1ccc(O)c(C(C)=O)c1`, which Potency is on record?
Its Potency is “inactive”.

For `COc1cc2c(Nc3ccc(Br)cc3F)ncnc2cc1OCC1CCN(C)CC1`, which Potency is on record?
Its Potency is “inactive”.

Which Potency does the source give for `CC(=O)c1ccc2c(c1)CCCC2` here?
Its Potency is “inactive”.

With `c1cnc2cc3c(cc2n1)C1CNCC3C1` as the compound, how does the Potency read?
The Potency was “inactive”.

With `O=Cc1ccc([N+](=O)[O-])cc1` as the compound, how does the Potency read?
Its Potency is “inactive”.

Which Potency does the source give for `CCC(=O)O[C@@H]1C[C@H]2CC[C@]1(C)C2(C)C` here?
Its Potency is “inactive”.

For `CCNc1nc(N)nc(Cl)n1`, which Potency is on record?
The Potency was “inactive”.

For `CN(C)CCCNCCC#N`, which Potency is on record?
Its Potency is “inactive”.

Which Potency does the source give for `O=C1CCN(c2ccccc2)N1` here?
Its Potency is “inactive”.

Which Potency does the source give for `O=C(O)c1ccc(OCCN2CCCCC2)cc1` here?
Its Potency is “inactive”.

With `C=CC(C)(O)CC/C=C(/C)CCC=C(C)C` (centres undefined) as the compound, how does the Potency read?
Its Potency is “inactive”.

Which Potency does the source give for `Cc1cc(CCC(=O)OCCOCCOCCOC(=O)CCc2cc(C)c(O)c(C(C)(C)C)c2)cc(C(C)(C)C)c1O` here?
The Potency was “inactive”.

With `C1CCCC1` as the compound, how does the Potency read?
Its Potency is “inactive”.

Which Potency does the source give for `NS(=O)(=O)c1ccccc1OC(F)(F)F` here?
The Potency was “inactive”.

With `Clc1ccc2c(c1)Nc1ccccc1S2` as the compound, how does the Potency read?
The Potency was “inactive”.

For `CC(C)(O)C(=O)c1ccc(OCCO)cc1`, which Potency is on record?
Its Potency is “inactive”.

Which Potency does the source give for `C[Si](C)(C)O[Si](C)(C)O[Si](C)(C)C` here?
Its Potency is “inactive”.

Which Potency does the source give for `[Cl][Nd]([Cl])[Cl]` here?
The Potency was “inactive”.

Which Potency does the source give for `O=C(Cn1ccnc1[N+](=O)[O-])NCc1ccccc1` here?
The Potency was “inactive”.

With `O=C(O)CC(=O)O` as the compound, how does the Potency read?
The Potency was “inactive”.
